Reference: PubChem BioAssay (NCATS)
Results filed as inconclusive are left out. Activity calls are given as the source filed them. Calls follow the shape of the dose curve; as a rule, active = well fitted curve in the direction sought with a large enough effect; inconclusive = small, poorly fitted or top-dose-only effect, or another doubt; inactive = no such curve, though single readings can be large; an effect the other way counts as inactive or inconclusive.

How the values were obtained:
[1] = target: Glutathione peroxidase 1 (Homo sapiens) (UniProt P07203); test: Primary qHTS Assay for Inhibitors of Recombinant Selenoprotein Glutathione Peroxidase 1 (GPX1) (AID 1845191); also: nearly all actives have a fitted effect of over 65% in size
Outline: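 GPX1 10 nM, GR 100 nM, GSH 1 mM, NADPH 0.5 mM, CHP 0.5 mM (final). 30-min cpd preincubation, RT. Ex340/Em450 read t=0, t=15 min.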

[2] = target: Phospholipid hydroperoxide glutathione peroxidase GPX4 (Homo sapiens) (UniProt P36969); test: Primary qHTS Assay for Inhibitors of Recombinant Selenoprotein Glutathione Peroxidase 4 (GPX4) (AID 1845192); also: series mostly up to about 50 µM; nearly all actives have a fitted effect of over 65% in size
Outline: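 qHTS, GR-coupled: GPX4 200 nM + cpd 30 min RT → GSH 1 mM, NADPH 0.5 mM, GR 100 nM → CHP 0.5 mM start; fluor 340/450 at t0 and t15 min; no-enzyme wells as control.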

[3] = target: Luciferin 4-monooxygenase (Photinus pyralis) (UniProt P08659); test: Primary firefly luciferase (FLuc) qHTS assay for identification of artifact compounds. (AID 1845220); also: nearly all actives have a fitted effect of over 60% in size
Outline: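 qHTS, 15 min compound preincubation with substrate (10 uM luciferin, 10 uM ATP) at RT, then 10 nM FLuc; 5 min; luminescence; % inhibition vs no-enzyme/DMSO controls, 4-parameter Hill fit.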

[4] = Primary fluorescence-based thiol-reactive (MSTI) qHTS assay for identification of artifact compounds. (AID 1845221);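 also: series mostly up to about 54 µM; thiol-reactive compounds lower the probe fluorescence signal; nearly all actives have a fitted effect of over 65% in size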
Outline: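 First, 4 uM MSTI in 2% DMSO/PBS pH 7.4 was dispensed; next, compounds were added; then plates sat 1 h at room temperature without light. Finally, emission at 598 nm was recorded.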

[5] = tested on: Nanoluciferase (engineered Oplophorus gracilirostris luciferase); test: Primary Nanoluciferase (NLuc) qHTS assay for identification of artifact compounds. (AID 1845222); also: series mostly up to about 54 µM
Outline: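 Luminescence read-out of secreted NLuc in S16 cell conditioned medium (1:55); compounds tested with 15 min RT preincubation, then Nano-Glo substrate 1:100, 5 min. % inhibition vs no-enzyme and DMSO controls, 4-parameter Hill fit.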

[6] = Primary redox qHTS assay for identification of artifact compounds. (AID 1845223)
Outline: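 Redox-cycling detection via DTT (250 uM final) oxidation coupled to Amplex Red (25 uM)/HRP (250 mU/mL) in HBSS. 15 min preincubation plus 30 min after DTT, room temperature. Ex/Em 525/598 nm; 4-parameter Hill fit against DMSO and 10 uM DA3003.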

Measured: Potency

Sequence of Phospholipid hydroperoxide glutathione peroxidase GPX4 (Homo sapiens) (P36969 whole entry, looked up): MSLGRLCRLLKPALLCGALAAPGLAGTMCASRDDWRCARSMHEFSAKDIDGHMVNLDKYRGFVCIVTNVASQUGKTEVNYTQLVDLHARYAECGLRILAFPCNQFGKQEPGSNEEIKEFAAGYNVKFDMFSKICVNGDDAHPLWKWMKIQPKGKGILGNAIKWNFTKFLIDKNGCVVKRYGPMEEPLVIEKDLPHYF
Sequence of Glutathione peroxidase 1 (Homo sapiens) (P07203 whole entry, looked up): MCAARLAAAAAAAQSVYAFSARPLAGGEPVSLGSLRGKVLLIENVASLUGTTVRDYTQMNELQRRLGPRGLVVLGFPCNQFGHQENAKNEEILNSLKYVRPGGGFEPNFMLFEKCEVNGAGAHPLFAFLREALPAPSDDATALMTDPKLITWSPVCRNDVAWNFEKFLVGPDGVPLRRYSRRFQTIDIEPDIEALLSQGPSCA

C=C1CC[C@@H]2[C@](C)(CO)[C@H](O)CC[C@@]2(C)[C@@H]1C/C=C1/C(=O)OCC1O (some centres undefined)
inactive: all assays above

CCn1c(-c2nonc2N)nc2c(C#CC(C)(C)O)ncc(OCC3CCCNC3)c21 (centres undefined)
inactive: all assays above

C=C1C(=O)O[C@@H]2C3C(=C(C)[C@@H](O)[C@@H](OC(=O)/C(=C/C)COC(C)=O)[C@@H]12)C(=O)[C@H]1O[C@@]31C (some centres undefined)
inactive: all assays above

O=C(N[C@H](Cc1cscn1)C(=O)N[C@@H](CC1CCCCC1)[C@@H](O)[C@@H](O)C1CC1)c1nc2ccccc2[nH]1
inactive: all assays above

CC(C)CCCCC(=O)N[C@@H](CO)C(=O)N[C@@H](CC(C)C)C(=O)[C@@]1(CO)CO1
inactive: all assays above

Nc1nc(NC2CC2)cc(-c2cccc(Cl)c2Cl)n1
inactive: all assays above

O=C(Nc1ccc(CN2CCOCC2)cc1)c1ccc(-c2cccc(Cl)c2)o1
inactive: all assays above

CO[C@@H]1[C@H](O)CCC2(CO2)[C@H]1[C@@]1(C)O[C@@H]1CC=C(C)C (some centres undefined)
inactive: all assays above

N#CC(CCCN1CCC(O)(c2ccc(Cl)cc2)CC1)(c1ccccc1)c1ccccc1
inactive: all assays above

C/C=C/CCC1Cc2cc(O)c(CCCC)c(O)c2C(=O)O1 (centres undefined)
inactive: all assays above

Fc1ccc(-c2nc(C3CCNCC3)sc2-c2ccnc(NC3CC3)n2)cc1
inactive: all assays above

CC(C)n1nc(C#Cc2ccccc2)c2c(N)ncnc21
inactive: all assays above

CC1(C=O)CCCC2(C)C1CCC13CC(CO)C(CCC12)C3 (centres undefined)
inactive: all assays above

CC(C)n1cnc2c(-c3cnc(N)nc3)nc(N3CCOCC3)nc21
inactive: all assays above

Cc1cc(C)nc(SCC(=O)Nc2ncc(Cc3cccc4ccccc34)s2)n1
inactive: all assays above

C=C(C=O)[C@]1(O)C[C@@]2(C)C(=CC1=O)C=C[C@H](OC(=O)/C=C/C=C/[C@H](C)CC)[C@@H]2C
inactive: all assays above

CC(C)=C1C[C@@]2(C)C(=CC1=O)CC[C@@H](OC(=O)/C(C)=C/CO)[C@@H]2C
inactive: all assays above

CC(C)(O)c1ccc2c(c1)ncn2-c1cccc(-c2ccccc2C#N)c1
inactive: all assays above

Clc1ccc(Cn2c(Cc3ccccc3)nc3ccccc32)cc1
inactive: all assays above

Cc1cc(Nc2nc(-c3ccccc3)nc3ccccc23)n[nH]1
inactive: all assays above

N#Cc1ccc(COC[C@H]2O[C@@H](n3c(NCc4ccc(Cl)c(Cl)c4)nc4c(N)ncnc43)[C@H](O)[C@@H]2O)cc1
inactive: all assays above

CN(C)CCOC(C)(c1ccccc1)c1ccc(Cl)cc1 (centres undefined)
inactive: all assays above

CNc1cccc(CCOc2ccc3c(c2)CN(CC(F)(F)F)C(=O)[C@H](CC(=O)O)C3)n1
inactive: all assays above

CC1=C2C[C@@]3(C)C(CCC[C@@H]3C)C(O)C2OC1=O (some centres undefined)
inactive: all assays above
